Results: PubChem BioAssay AID651725 (National Center for Advancing Translational Sciences (NCATS), 2012)
Out of some 360,000 compounds screened, about 2,000 (0.56%) were called active. Another 2% or so got no clear call; they are omitted. Many of the other results were omitted from the sample, so actives are more common in it than they were. Unmarked numbers belong to inactive results. Cut-off read from the data, not from the text of the source: active = activity change below about -65%; inconclusive = mostly about -30% to -63%; inactive = weaker than that.

Target: Homeobox protein SIX1 (Homo sapiens) + Protein phosphatase EYA2 (Homo sapiens) (UniProt Q15475+O00167)
Sequence (O00167 whole entry, looked up): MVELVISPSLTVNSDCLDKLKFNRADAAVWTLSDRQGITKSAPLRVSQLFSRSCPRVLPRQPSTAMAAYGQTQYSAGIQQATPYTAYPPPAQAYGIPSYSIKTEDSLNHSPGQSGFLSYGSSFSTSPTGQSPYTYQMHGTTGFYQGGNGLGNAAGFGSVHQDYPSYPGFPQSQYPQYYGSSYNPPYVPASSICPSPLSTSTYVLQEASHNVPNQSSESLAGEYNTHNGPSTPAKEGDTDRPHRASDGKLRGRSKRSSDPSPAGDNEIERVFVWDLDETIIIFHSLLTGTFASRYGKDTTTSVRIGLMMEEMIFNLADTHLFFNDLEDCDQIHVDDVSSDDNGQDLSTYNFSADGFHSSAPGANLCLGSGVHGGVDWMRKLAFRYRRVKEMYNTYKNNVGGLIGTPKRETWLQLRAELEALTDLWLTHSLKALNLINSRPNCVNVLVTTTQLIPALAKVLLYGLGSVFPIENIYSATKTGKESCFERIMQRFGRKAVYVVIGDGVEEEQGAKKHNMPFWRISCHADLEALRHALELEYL
Sequence (Q15475 whole entry, looked up): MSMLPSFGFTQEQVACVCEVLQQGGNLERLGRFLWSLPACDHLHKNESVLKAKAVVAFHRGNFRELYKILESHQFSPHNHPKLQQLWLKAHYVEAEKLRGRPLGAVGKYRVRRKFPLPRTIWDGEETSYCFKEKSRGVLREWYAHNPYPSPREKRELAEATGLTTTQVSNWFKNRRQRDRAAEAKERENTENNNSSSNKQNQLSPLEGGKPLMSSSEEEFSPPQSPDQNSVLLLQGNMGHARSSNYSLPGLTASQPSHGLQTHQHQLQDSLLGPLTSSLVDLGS
Test: qHTS Assay for Inhibitors of the Six1/Eya2 Interaction
Conditions: AlphaScreen GST-Six1/His-Eya2 binding, biochemical; hits give low values
Procedure, shortened: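 Compounds are tested against tagged Six1 and Eya2 proteins bridged by glutathione donor and nickel acceptor beads; after a one-hour incubation at 37 °C without light, AlphaScreen emission is recorded.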
% is set by controls: 0 for no effect and ±100 for the full control effect.

Structure (SMILES)	activity change
COc1ccc(COC[C@H](CC(C)C)N2CCN(C(=O)c3cccc(C(F)(F)F)c3)CCC2=O)cc1	9.97%
Nc1nonc1-n1nnc(C(=O)N/N=C/c2ccccc2O)c1CN1CCCC1	-91.1% (active)
CC(C)C1Cc2[nH][nH]c(=O)c2C(c2ccc(Cl)cc2)O1 (configuration not stated)	-11.7%
COc1cc(/C=N/NC(=S)Nc2cccnc2)cc(OC)c1O	0%
COc1ccc(-n2c(C)cc(C(=O)CN3C(=O)NC4(CCc5ccccc54)C3=O)c2C)cc1 (configuration not stated)	-14.9%
COC(=O)[C@]12CCCCC=C1N(Cc1ccco1)C(=O)[C@H](CC(=O)NCCCCc1ccccc1)C2	-13.7%
Cc1c(Cl)c([N+](=O)[O-])nn1CCCC(=O)NC(C)c1ccccc1 (configuration not stated)	7.3%
CN(Cc1cn(Cc2ccc(C(F)(F)F)cc2)nn1)C1CN(Cc2cn(Cc3ccc(C(F)(F)F)cc3)nn2)S(=O)(=O)C1 (configuration not stated)	3.81%
S=c1nc2ccccc2c2nc(-c3cccnc3)[nH]n12	-8.27%
C/C(=N\NC(=O)Cc1ccc(Cl)cc1)c1ccccn1	-85.5% (active)
COc1ccc(NC(=O)C/C(C)=N/NC(=O)c2cnccn2)cc1Cl	-8.49%
Oc1ccc2nc(Cc3ccccc3)[nH]c2c1	-2.17%
COc1ccc(NC(=O)CCC(=O)Nc2cc(OC)c(NC(=O)c3ccco3)cc2OC)c(OC)c1	-72.1% (active)
COc1ccc(N(CCC#N)S(=O)(=O)c2ccc(Cl)cc2)cc1	3.78%
CC(=O)N1CCCc2cc(S(=O)(=O)N3CCCC(C(=O)N4CCN(c5cccc(Cl)c5)CC4)C3)ccc21 (configuration not stated)	-12.9%
CCCNC(=O)C[C@@H]1CC[C@@H]2[C@H](COC[C@H](O)CN2C(=O)c2cc(Cl)cc(Cl)c2)O1	9.3%
O=C(N/N=C/c1cccc(OC(=O)c2ccc([N+](=O)[O-])cc2)c1)c1cccnc1	-3.98%
CC(C)(C)NC(=O)C(CCc1ccccc1)n1c(=O)c(-c2ccccc2)nc2ccccc21 (configuration not stated)	7.94%
O=C1NC[C@H](CCCCN2CCN(CCc3ccccc3)C(=O)C2=O)N(CC2CCCCC2)C1=O	-4.53%
COC(=O)C[C@H]1C=C[C@H](NC(=O)c2ccc(F)cc2)[C@@H](CO)O1	7.11%
CCOC(=O)c1ccc(N/C(=N/S(=O)(=O)c2ccccc2)c2ccccc2)cc1	-27.6%

Structure (SMILES)	activity change
COc1ccc(NC(=O)C(c2ccncc2)n2c(=O)c(-c3cc4ccccc4[nH]3)nc3ccccc32)cc1 (configuration not stated)	18.4%
COc1ccc(Nc2nc(-c3cccnc3)nc3ccccc23)cn1	-65.3% (active)
CCC(C)CN1C(=O)CN(S(C)(=O)=O)CC1(C)C(=O)Nc1ccc2c(c1)OCCO2 (configuration not stated)	16.6%
COc1ccccc1C(=O)NCC(=O)OCC(=O)NNC(=O)c1ccc(Br)cc1	-6.57%
O=c1nc2s/c(=C\c3ccco3)c(=O)n2nc1Cc1ccccc1	-82.8% (active)
Cc1cc(C)n2c(Nc3c(C)cccc3C)c(CCc3ccccc3)nc2n1	-0.972%
CCOc1ccc(-n2c(O)c(/C=N/Nc3nnc(C)c(=O)[nH]3)c3ccccc3c2=O)cc1	-93.7% (active)
CC[C@]1(c2ccccc2OC)C(=O)N(C(=O)OC)N1C(=O)OC	-0.457%
Cc1ccccc1CN1C(=O)CSCC1(C)C(=O)Nc1c(C)cccc1C (configuration not stated)	-3.18%
Cc1cc(=O)oc2cc(OCC(=O)N3CCN(c4ccc(F)cc4)CC3)c(Cl)cc12	3.08%
CO[C@@H]1CN(C)C(=O)c2cc(NC(=O)C3CC3)ccc2OC[C@H](C)N(C(=O)CN2CCOCC2)C[C@@H]1C	-0.378%
CCOc1cccc(/C=N/NC(=S)NCCN2CCOCC2)c1O	-92.1% (active)
O=C(COc1cc(Cl)c(Cl)cc1Cl)NCCc1ccccn1	-7.95%
Cc1cc(=O)[nH]c(N/N=C/c2c(C)nn(-c3ccccc3Cl)c2Cl)n1	1.43%
C/C(=N/NC(=O)c1ccn(C)n1)c1ccncc1	5.19%
CCOc1cccc2c1OC1(CCCCC1)N1N=C(c3cccnc3)CC21 (configuration not stated)	-13.8%
O=C(c1ncn2c1c(=O)[nH]c1ccccc12)N1CCc2ccccc2C1	-3.9%
Cc1ccc(-n2c(SCC(=O)NCCC3=CCCCC3)nc3n[nH]c(C)c3c2=N)cc1Cl	-17.6%
Cc1cccn2c(=O)c3cc(C(=O)NCCN4CCOCC4)c(=N)n(Cc4cccnc4)c3nc12	-20.8%
O=[N+]([O-])c1ccc(C=Nc2ccc(Cl)cc2Cl)s1	-73.2% (active)
CCOC(=O)N1CCN(C(=O)COc2ccc3oc4c(c3c2)CCCC4)CC1	-10.2%

Structure (SMILES)	activity change
CCOc1ccc(NC(=S)N2CCCCCC2)cc1	-13.8%
COCCCn1cc(CN2CC(N(C)C)CS2(=O)=O)nn1 (configuration not stated)	15.9%
COc1cccc(/C=N/Nc2ncc(C(F)(F)F)cc2Cl)c1O	-91.7% (active)
COc1ccccc1C(=O)NCCC(=O)N(C)Cc1cccnc1	6.46%
COc1ccc(-n2c(O)c(C=NCC(c3ccco3)N3CCCC3)c3ccccc3c2=O)cc1OC (configuration not stated)	-13%
O=C(NCCc1ccccc1)/C(=C\c1ccc([N+](=O)[O-])cc1)NC(=O)c1ccccc1	2.96%
COCCNC(=O)CCCn1c(=O)c2ccccc2n(Cc2cccc([N+](=O)[O-])c2)c1=O	4.87%
CC(C)N1C(=O)c2ccccc2NC(=O)C1C(=O)NCc1cccs1 (configuration not stated)	0%
COC(=O)[C@]12CCCCC=C1N(Cc1ccc3c(c1)OCO3)C(=O)[C@H](CC(=O)NCc1cccs1)C2	-7.98%
Cc1nc2ccccc2c(C(=O)O)c1-c1ccccn1	7.28%
O=c1[nH]c2cccnc2n(CCNc2ncc(C(F)(F)F)cc2Cl)c1=O	5.43%
Oc1ccc(/C=N/Nc2nc(-c3ccccc3F)nc3ccccc23)c(O)c1	-71.7% (active)
O=C(Nc1ccc(F)cc1)C(CCc1ccccc1)N1CCN(CC(=O)N2CCCC2)CC1 (configuration not stated)	1.59%
Cc1n[nH]c(=O)nc1N/N=C/c1cccs1	-90.5% (active)
O=C(Oc1ccc(C(=S)N2CCOCC2)cc1)c1ccc(F)cc1	-91.7% (active)
CCOC(=O)c1c(C)oc2cc(Br)c(OCC(N)=O)cc12	5.69%
COc1cc(/C=C/CO)cc(OC)c1O[C@@H]1O[C@H](CO)[C@@H](O)[C@H](O)[C@H]1O	5%
COc1cccc(CN(C)C(=O)CC[C@H]2O[C@@H](n3cnc4c(NC(=O)c5ccccc5)ncnc43)[C@H](O)[C@@H]2O)c1	-3.33%
O=C1c2cccc3cccc(c23)C(=O)N1CCCCCc1n[nH]c(=S)o1	-80.1% (active)
O=c1/c(=C/c2ccc(CNS(=O)(=O)c3ccccc3)o2)sc2n1CCN=2	-74.2% (active)
